{
  "source": "PubChem BioAssay (EPA / NIEHS)",
  "note": "Activity calls are given as the source filed them. The calls were made as follows: active = hit-call score of the fitted dose curve at least 0.9, where 1 is the maximum; inactive = score below 0.9.",
  "data": [
    {"assay": "ATG_RORE_CIS: Attagene CIS-FACTORIAL HepG2 Assay for human RAR-related Orphan Receptor Element (RORE) (AID 2282959)", "details": "HepG2 Attagene cis-factorial RORE reporter, mRNA; actives raise or lower the signal", "procedure,_shortened": "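Readout: fluorescent reporter mRNA by RT-PCR plus capillary electrophoresis, 24 h after dosing transfected HepG2 cells. Endogenous transcription factor activity on a cis promoter element is measured. Gain or loss of signal fitted against DMSO.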", "values": [
      {"smiles": "CCOP(=O)(SC(C)CC)N1CCSC1=O", "note": "(configuration not stated)", "outcome": "inactive"},
      {"smiles": "CCCCOC(=O)[C@@H](C)Oc1ccc(Oc2ccc(C#N)cc2F)cc1", "outcome": "inactive"},
      {"smiles": "CC(=NC#N)N(C)Cc1ccc(Cl)nc1", "outcome": "inactive"},
      {"smiles": "COc1cc(OC)nc(Sc2cccc(Cl)c2C(=O)O)n1", "outcome": "inactive"},
      {"smiles": "CON=C(C(=O)OC)c1ccccc1CON=C(C)c1cccc(C(F)(F)F)c1", "outcome": "inactive"},
      {"smiles": "CC1=NNC(=O)N(/N=C/c2cccnc2)C1", "outcome": "inactive"},
      {"smiles": "S=C1NCCN1", "outcome": "inactive"},
      {"smiles": "CC(C)=CC1C(C(=O)OCN2C(=O)C3=C(CCCC3)C2=O)C1(C)C", "note": "(configuration not stated)", "AC50": "50 µM (active)"},
      {"smiles": "CC(C1CC1)C(O)(Cn1cncn1)c1ccc(Cl)cc1", "note": "(configuration not stated)", "outcome": "inactive"},
      {"smiles": "C#CC(C)(C)NC(=O)c1cc(Cl)cc(Cl)c1", "outcome": "inactive"},
      {"smiles": "CCC(=O)Nc1ccc(Cl)c(Cl)c1", "outcome": "inactive"},
      {"smiles": "O=C(O)c1cc(Oc2ccc(C(F)(F)F)cc2Cl)ccc1[N+](=O)[O-]", "outcome": "inactive"},
      {"smiles": "CCOP(=S)(OCC)SCCSCC", "outcome": "inactive"},
      {"smiles": "CCc1cnc(C2=NC(C)(C(C)C)C(=O)N2)c(C(=O)O)c1", "note": "(configuration not stated)", "outcome": "inactive"},
      {"smiles": "CCOP(=S)(Oc1cnc(C(C)(C)C)nc1)OC(C)C", "note": "(configuration not stated)", "AC50": "13.1 µM (active)"},
      {"smiles": "CCOP(=S)(OCC)OC(Cl)C(Cl)(Cl)Cl", "note": "(configuration not stated)", "outcome": "inactive"},
      {"smiles": "CN(C)C(=O)Nc1cccc(C(F)(F)F)c1", "outcome": "inactive"},
      {"smiles": "CNC(=O)ON=C(C)SC", "outcome": "inactive"},
      {"smiles": "CCCOc1nn(C(=O)NS(=O)(=O)c2ccccc2C(=O)OC)c(=O)n1C", "outcome": "inactive"},
      {"smiles": "CCOC(=O)COc1cc(-c2nn(C)c(OC(F)F)c2Cl)c(F)cc1Cl", "outcome": "inactive"},
      {"smiles": "CCOP(=S)(OCC)Oc1ccc([N+](=O)[O-])cc1", "outcome": "inactive"},
      {"smiles": "CC[C@H](C)[C@H]1O[C@]2(C=C[C@@H]1C)C[C@@H]1C[C@@H](C/C=C(\\C)[C@@H](O[C@H]3C[C@H](OC)[C@@H](O[C@H]4C[C@H](OC)[C@@H](NC)[C@H](C)O4)[C@H](C)O3)[C@@H](C)/C=C/C=C3\\CO[C@@H]4[C@H](O)C(C)=C[C@@H](C(=O)O1)[C@]34O)O2", "outcome": "inactive"}
    ]}
  ]
}
